Laboratory results from the supplement of paper PMC10933113.
Values without a mark were called inactive.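 How the source made its calls: active = curve rank above 3; inactive = curve rank 0.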

What follows are compounds tested on KeratinoSens (HaCaT ARE-luciferase) cells (assay: Nrf2/ARE luciferase activation call in qHTS KeratinoSens assay (1 = active, 0 = inactive)).

Row | Structure (SMILES) | Nrf2/ARE luciferase activation call
1 | CCOc1cc(N)c(Cl)cc1C(=O)NCC1CN(Cc2ccc(F)cc2)CCO1.O=C(O)CC(O)(CC(=O)O)C(=O)O (stereo not given) | not active ARE inducer (skin sensitizer alert)
2 | COC[C@H](c1ccc(C(F)(F)F)cc1)N1CCN(C2(C)CCN(C(=O)c3c(C)ncnc3C)CC2)C[C@H]1C.O=C(O)/C=C\C(=O)O | not active ARE inducer (skin sensitizer alert)
3 | CCCc1nc(C)c2c(=O)nc(-c3cc(S(=O)(=O)N4CCN(CC)CC4)ccc3OCC)[nH]n12.O=C(O)CC(O)(CC(=O)O)C(=O)O | not active ARE inducer (skin sensitizer alert)
4 | CN1CCC[C@@H]1CCO[C@](C)(c1ccccc1)c1ccc(Cl)cc1.O=C(O)/C=C/C(=O)O | not active ARE inducer (skin sensitizer alert)
5 | CO[C@@H]1COCC[C@@H]1[NH2+][C@@H]1CC[C@@](C(=O)N2CCc3ncc(C(F)(F)F)cc3C2)(C(C)C)C1.O=C([O-])CCC(=O)O | not active ARE inducer (skin sensitizer alert)
6 | CC(C)C[P+](C)(CC(C)C)CC(C)C.Cc1ccc(S(=O)(=O)[O-])cc1 | not active ARE inducer (skin sensitizer alert)
7 | C[NH+](C)CCC(c1ccccc1)c1cccc[nH+]1.O=C([O-])/C=C\C(=O)[O-] (stereo not given) | not active ARE inducer (skin sensitizer alert)
8 | CCCCCCCCn1cc[n+](C)c1.O=S(=O)([O-])C(F)(F)F | not active ARE inducer (skin sensitizer alert)
9 | CN(C)CCOC(c1ccc(Cl)cc1)c1ccccn1.O=C(O)/C=C\C(=O)O (stereo not given) | not active ARE inducer (skin sensitizer alert)
10 | C[C@H](N)[C@H](O)c1cccc(O)c1.O=C(O)[C@@H](O)[C@@H](O)C(=O)O | not active ARE inducer (skin sensitizer alert)
11 | O=C(O)/C=C\C(=O)O.O=C(O)/C=C\C(=O)O.c1cc(CN2CCCCC2)cc(OCCCNc2nc3ccccc3s2)c1 | not active ARE inducer (skin sensitizer alert)
12 | CC(C)OC(=O)OCOP(=O)(CO[C@H](C)Cn1cnc2c(N)ncnc21)OCOC(=O)OC(C)C.O=C(O)C=CC(=O)O | not active ARE inducer (skin sensitizer alert)
13 | CCn1cc[n+](C)c1.Cc1ccc(S(=O)(=O)[O-])cc1 | not active ARE inducer (skin sensitizer alert)
14 | Cc1cc(C)[nH]c(=O)n1.O=C(Nc1ccc([N+](=O)[O-])cc1)Nc1ccc([N+](=O)[O-])cc1 | not active ARE inducer (skin sensitizer alert)
15 | CCCCn1cc[n+](C)c1C.O=S(=O)([O-])C(F)(F)F | not active ARE inducer (skin sensitizer alert)
